Results taken from paper PMC5540273 (PLoS ONE, 2017).

Tests used:
Conditions in all cases: concentration: 1 μM, replicates: in singlicate; n = 1
[1] = tested on: NEK4
[2] = tested on: NEK5
[3] = tested on: NEK6
[4] = tested on: NEK7
[5] = tested on: NEK9
[6] = tested on: T1, NIK
T1 construct: gene MAP3K14

[7] = tested on: T2, NIM1
T2 construct: gene MGC42105

[8] = tested on: NLK
[9] = tested on: T3, OSR1
T3 construct: gene OXSR1

[10] = tested on: PAK1
[11] = tested on: PAK2
[12] = tested on: PAK3
[13] = tested on: PAK4
[14] = tested on: PAK6
[15] = tested on: PAK7
[16] = tested on: T4, PCTK1
T4 construct: gene CDK16

[17] = tested on: T5, PCTK2
T5 construct: gene CDK17

[18] = tested on: T6, PCTK3
T6 construct: gene CDK18

[19] = tested on: PDGFRA
[20] = tested on: PDGFRB
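Further: KINOMEscan kinase panel screen.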

| SMILES | %Inh [1] [%] | %Inh [2] [%] | %Inh [3] [%] | %Inh [4] [%] | %Inh [5] [%] | %Inh [6] [%] | %Inh [7] [%] | %Inh [8] [%] | %Inh [9] [%] | %Inh [10] [%] | %Inh [11] [%] | %Inh [12] [%] | %Inh [13] [%] | %Inh [14] [%] | %Inh [15] [%] | %Inh [16] [%] | %Inh [17] [%] | %Inh [18] [%] | %Inh [19] [%] | %Inh [20] [%] |
| --- | --- | --- | --- | --- | --- | --- | --- | --- | --- | --- | --- | --- | --- | --- | --- | --- | --- | --- | --- | --- |
| Cc1ccc(Oc2ccc(Nc3ncnc4cc[nH]c34)cc2C)cn1 | 3 | 0 | 17 | 10 | 5 | 0 | 58 | 0 | 0 | 37 | 37 | 4 | 25 | 27 | 0 | 0 | 8 | 2 | 49 | 21 |
| COc1cc2ncn(-c3cc(OCCCc4ccccc4)c(C(N)=O)s3)c2cc1OC [GSK205189] | 0 | 0 | 0 | 0 | 6 | 0 | 0 | 0 | 2 | 36 | 26 | 6 | 0 | 0 | 0 | 0 | 0 | 19 | 0 | 25 |
| Cl.c1ccc(Cn2cnc3cc(Nc4ncnc5ccccc45)ccc32)cc1 [GW272142] | 0 | 16 | 0 | 0 | 7 | 14 | 0 | 0 | 26 | 0 | 0 | 0 | 0 | 58 | 9 | 0 | 0 | 29 | 0 | 6 |
| COc1cc2nccc(Nc3cccc(Oc4ccccc4)c3)c2cc1OC.Cl [GW284543] | 3 | 0 | 0 | 11 | 27 | 37 | 19 | 24 | 4 | 0 | 0 | 0 | 0 | 0 | 4 | 4 | 0 | 2 | 22 | 26 |
| Cn1c(=O)c(F)c(Nc2ccc(I)cc2F)c2c(=O)n(OC[C@H](O)CO)cnc21 | 0 | 4 | 30 | 0 | 0 | 0 | 0 | 0 | 0 | 0 | 7 | 1 | 8 | 20 | 0 | 0 | 11 | 5 | 0 | 11 |
| OCCCNc1nccc(-c2c(-c3cccc(C(F)(F)F)c3)nn3cc(C(F)(F)F)ccc23)n1 [GW630813] | 0 | 5 | 0 | 0 | 1 | 0 | 0 | 92.7 | 0 | 0 | 0 | 3 | 0 | 0 | 12 | 11 | 0 | 19 | 0 | 6 |
| CCC(=O)c1c(-c2ccccc2)c2cc(Cl)ccc2c(=O)n1Cc1cc(S(C)(=O)=O)n(CC(F)F)n1 | 0 | 0 | 0 | 0 | 0 | 0 | 0 | 0 | 0 | 0 | 0 | 0 | 0 | 0 | 0 | 0 | 4 | 0 | 0 | 0 |
| CCS(=O)(=O)c1ccc(OC)c(Nc2ncc(-c3ccc(F)cc3)o2)c1.Cl [GW591947] | 0 | 9 | 0 | 0 | 11 | 0 | 5 | 22 | 4 | 0 | 13 | 0 | 0 | 0 | 14 | 4 | 0 | 16 | 0 | 24 |
| COc1cc(Nc2nccc(N3CCC(NC(=O)C(C)c4ccc(Cl)cc4)C3)n2)cc(OC)c1OC (centres unmarked) [GSK1379757] | 0 | 95.5 | 0 | 0 | 19 | 0 | 0 | 0 | 0 | 10 | 11 | 22 | 0 | 0 | 0 | 0 | 0 | 0 | 0 | 14 |
| FC(F)(F)c1ccc(-c2ncn(CCCN3CCOCC3)c2-c2ccncc2)cc1 [SB-217780] | 0 | 9 | 0 | 10 | 33 | 0 | 26 | 35 | 5 | 20 | 34 | 12 | 21 | 17 | 0 | 10 | 0 | 20 | 34 | 32 |
| Nc1nccc2scc(-c3ccc4c(c3)CCN4C(=O)Cc3ccccc3)c12 [GSK2576924] | 0 | 14 | 0 | 0 | 18 | 23 | 8 | 0 | 7 | 18 | 0 | 55 | 0 | 0 | 30 | 0 | 9 | 17 | 4 | 43 |
| Nc1nc(-c2ccccc2F)c(-c2ccnc3ccccc23)s1 [GW560459] | 0 | 0 | 0 | 8 | 53 | 17 | 22 | 27 | 4 | 18 | 18 | 14 | 0 | 0 | 0 | 9 | 0 | 13 | 0 | 6 |
| COc1cccc(-n2cnc3c(N)ncnc32)c1 [SKF-97416] | 0 | 8 | 8 | 0 | 0 | 27 | 61 | 0 | 24 | 20 | 53 | 0 | 18 | 18 | 1 | 15 | 0 | 6 | 42 | 4 |
| COc1cc2ncn(-c3cc(OCc4ccncc4)c(C(N)=O)s3)c2cc1OC [GSK336313] | 0 | 23 | 0 | 0 | 15 | 0 | 0 | 11 | 31 | 16 | 3 | 0 | 0 | 4 | 0 | 9 | 0 | 18 | 0 | 27 |
| O=C(Nc1n[nH]c2nc(-c3ccccc3)c(Cl)cc12)C1CC1 [SB-734909] | 23 | 11 | 0 | 0 | 2 | 13 | 6 | 11 | 0 | 0 | 0 | 23 | 0 | 0 | 7 | 0 | 0 | 30 | 46 | 97 |
| CCC(=O)c1c(-c2ccccc2)c2cc(Cl)ccc2c(=O)n1Cc1cc(C(=O)NC2CC2)n(C)n1 | 16 | 0 | 8 | 0 | 0 | 0 | 1 | 0 | 0 | 20 | 16 | 11 | 0 | 4 | 0 | 1 | 6 | 0 | 15 | 77 |
| O=C1NC(=O)C(c2ccccc2)=C1Nc1cccc(O)c1 [SB-390534] | 13 | 0 | 0 | 14 | 0 | 3 | 100 | 0 | 0 | 0 | 16 | 26 | 0 | 0 | 0 | 0 | 6 | 0 | 0 | 0 |
| COC(=O)c1c(-c2ccccc2)c2cc(Br)ccc2c(=O)n1Cc1ccc(NC(=O)CCC(=O)O)cc1 | 1 | 0 | 7 | 18 | 11 | 0 | 2 | 0 | 14 | 15 | 17 | 0 | 2 | 18 | 2 | 15 | 7 | 0 | 16 | 57 |
| Cc1ccccc1COc1cc(-n2cnc3cc(Cl)ccc32)sc1C(N)=O [GW813349] | 0 | 6 | 0 | 4 | 0 | 9 | 5 | 0 | 0 | 0 | 0 | 0 | 0 | 1 | 0 | 15 | 0 | 0 | 1 | 0 |
